# Results published in PubChem BioAssay (NCATS).
# Several values for one entry are separate records, joined by “and”; a condition that tells them apart may be missing. Equal values may be shown once. Records with an inconclusive call do not appear. Entries that show only a call come without a potency. Activity calls are given as the source filed them. Unless noted, calls come from the whole dose curve; as a rule, active = well fitted curve in the direction sought with a large enough effect; inconclusive = small, poorly fitted or top-dose-only effect, or another doubt; inactive = no such curve, though single readings can be large; an effect the other way counts as inactive or inconclusive.
# Key:
# [1] = Cell Viability - NIH 3T3 (AID 541); conditions: NIH 3T3 cell viability, qHTS; activity change, negative = cytotoxicity: at 92.2 µM (top of the series);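 note: cells exposed to compound for 40 hours; nearly all actives have a fitted effect of over 25% in size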; note: potency is the fitted concentration of half-maximal effect
# Outline: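 Cells seeded at 1000/well, rested 5 hr at 37 °C, then dosed and incubated 40 hr at 37 °C. CellTiter-Glo added, 20 min room temperature, luminescence read. AC50 by Hill fit.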
# [2] = Cellular Toxicity (caspase-3) Jurkat (AID 655); conditions: Jurkat caspase-3 activation, luminescence; caspase-3 activation: at 92.2 µM (top of the series), DMSO = 0%, tamoxifen = 100%;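 note: cells exposed to compound for 16 h at 37 °C before reading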; note: potency is the fitted concentration of half-maximal effect
# Outline: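 Luminescent Caspase-Glo 3/7 read-out (20 min, room temperature) after 16 h compound treatment at 37 C of 5000 Jurkat cells per well. AC50 derived by Hill-equation fitting, scaled between DMSO basal and 100 uM tamoxifen stimulation.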
# [3] = Cellular Toxicity (caspase-3) BJ (AID 658); conditions: Potency: caspase-3 activation
# Outline: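 qHTS, BJ fibroblasts, 1000 cells/well; 5 hr preincubation, 16 hr compound, 37 °C; Caspase-Glo 3/7 reagent, 1 hr RT; luminescence. DMSO = 0%, 10 uM staurosporine = 100%. Hill-equation AC50.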
# [4] = Cellular Toxicity (caspase-3) Hek293 (AID 664); conditions: HEK293 caspase-3 activation, DMSO = 0%, 100 µM tamoxifen = 100%; at 92.2 µM (top of the series);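 note: cells exposed to compound for 16 h at 37 °C before readout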
# Outline: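 qHTS, HEK293 (human embryonic kidney), 16 h cpd exposure in complete medium. Caspase-3/7 activation = luminescence increase; normalized to DMSO/100 uM tamoxifen; Hill-fit AC50.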
# [5] = molecular target: Cytochrome P450 3A4 (Homo sapiens) (UniProt P08684); assay: qHTS Assay for Inhibitors and Substrates of Cytochrome P450 3A4 (AID 884); note: nearly all actives have a fitted effect of over 50% in size; note: potency is the fitted concentration of half-maximal effect
# Outline: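 Luminescent readout of luciferin produced by CYP3A4 (20 nM) dealkylation of Luciferin-PPXE, 25 uM (its KM). NADPH-driven reaction ran 60 min at RT after 10 min compound preincubation; data scaled to 57 uM ketoconazole as 100% inhibition.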
# [6] = molecular target: Vitamin D3 receptor (Homo sapiens) (UniProt P11473); assay: qHTS assay for small molecule antagonists of vitamin D receptor signaling (AID 588541; calls by dose curve;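 note: receptor activated by calcitriol during compound treatment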)
# Outline: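 VDR-UAS-bla HEK293T cells in 2% charcoal-stripped FBS were stimulated with 1-alpha,25-dihydroxyvitamin D3 (3 nM final) plus compound for 16 h at 37 C. The beta-lactamase CCF4 readout was normalized to 50 nM agonist and DMSO, and Hill fits gave IC50.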
# [7] = molecular target: Vitamin D3 receptor (Homo sapiens) (UniProt P11473); assay: qHTS assay for small molecule agonists of vitamin D receptor signaling (AID 588543; calls by dose curve)
# Outline: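 Agonist-mode beta-lactamase reporter: HEK293T VDR-UAS-bla cells in charcoal-stripped 2% FBS, compound series 16 h 37 C, CCF4 2 h RT. EC50 from Hill fit, scaled against DMSO and 50 nM calcitriol control.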
# [8] = qHTS assay for small molecule activators of the human pregnane X receptor (PXR) signaling pathway (AID 720659; call rule not given here)
# [9] = molecular target: Glucocorticoid receptor (Homo sapiens) (UniProt P04150); assay: qHTS assay for small molecule agonists of glucocorticoid receptor signaling (AID 588532; active = well fitted curve in the direction sought with a large enough effect in the signal ratio, with a control signal flat; the % refers to the signal ratio); conditions: HeLa MMTV-bla, beta-lactamase ratio, agonist, 18 h; stronger effect = higher value; percent of dexamethasone control, DMSO zero
# Outline: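 MMTV-bla HeLa beta-lactamase reporter cells in 1% charcoal/dextran FBS medium, compounds up to 92 uM for 18 h at 37 C, CCF4 readout; normalized to 0.1 uM dexamethasone (100%), EC50 and efficacy from Hill fits.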
# [10] = qHTS assay for small molecule antagonists of peroxisome proliferator-activated receptor delta signaling (AID 588535); conditions: HEK293T PPARd-UAS-bla, beta-lactamase FRET ratio, 18 h; 460 nm channel;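 note: cells co-treated with a PPAR-delta agonist as stimulator during compound exposure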
# Outline: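 Fluorescence from CCF4-loaded GeneBLAzer PPAR-delta-UAS-bla HEK293T cells (2 hrs RT loading) quantified reporter inhibition after an 18 hr, 37 C compound exposure across a titration.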
# [11] = molecular target: Peroxisome proliferator-activated receptor gamma (Homo sapiens) (UniProt P37231); assay: qHTS assay for small molecule agonists of peroxisome proliferator-activated receptor gamma signaling (AID 588536; active = well fitted curve in the direction sought with a large enough effect in the signal ratio, with a control signal flat, not every such curve was filed as active; the % refers to the signal ratio)
# Outline: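 This is an agonist-mode beta-lactamase reporter assay in HEK293 PPAR-gamma-UAS-bla cells with 1% charcoal/dextran FBS. Compound titrations ran 16 h at 37 C before CCF4 detection. EC50 and efficacy are Hill fits scaled to 2 uM rosiglitazone (100%) and DMSO basal.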
# [12] = qHTS assay for small molecule agonists of the antioxidant response element (ARE) signaling pathway (AID 651741; active = well fitted activation curve with a large enough effect in the signal ratio; the % refers to the signal ratio; note: potency is the fitted concentration of half-maximal effect)
# Outline: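 Stably integrated ARE-beta-lactamase reporter HepG2 cells; 16 h compound incubation, 37 C; LiveBLAzer FRET substrate 2 h at room temperature; fluorescence intensity.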
# [13] = qHTS assay for small molecule activators of the p53 signaling pathway (AID 651743; active = well fitted activation curve with a large enough effect in the signal ratio, not every such curve was filed as active; the % refers to the signal ratio); conditions: HCT-116 p53RE-bla, beta-lactamase FRET ratio, 16 h; activation: stronger effect = higher value
# Outline: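 Following 16 hours of compound exposure at 37 C, HCT-116 cells bearing the p53RE-bla reporter were loaded with LiveBLAzer B/G FRET substrate for 2 hours at room temperature and fluorescence intensity was recorded.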
# [14] = qHTS assay for small molecule activators of the nuclear factor-kappa B (NF-kB) signaling pathway (AID 651749; active = well fitted activation curve with a large enough effect in the signal ratio; the % refers to the signal ratio); conditions: NF-kB-bla ME-180 cells, beta-lactamase FRET ratio, 16 h; stronger effect = higher value
# Outline: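 In this qHTS format, compounds acting as activators increase NF-kB-driven beta-lactamase in ME-180 cells, measured as disrupted FRET after 16 hr exposure at 37C and 5% CO2.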
# [15] = molecular target: Nuclear receptor ROR-gamma (Homo sapiens) (UniProt P51449); assay: qHTS assay for small molecule antagonists of the retinoid-related orphan receptor gamma (ROR-gamma) signaling pathway (AID 651802);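 note: CHO cells with doxycycline-induced ROR-gamma expression; nearly all actives have a fitted effect of over 60% in size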
# Outline: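 Steps: cells dispensed; compound or DMSO transferred by pin tool; doxycycline added to induce the ROR response element-driven luciferase; plates held 16hr at 37C; ONE-Glo added and luminescence measured.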
# [16] = molecular target: Cytochrome P450 3A4 (Homo sapiens) (UniProt P08684); assay: qHTS Assay for Activators of Cytochrome P450 3A4 (AID 885); note: nearly all actives have a fitted effect of over 65% in size
# Outline: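 Luminescent readout of luciferin formed from 25 uM Luciferin-PPXE (KM level) by 20 nM CYP3A4 in 200 mM KPO4, with 60 min NADPH-driven reaction at room temperature after 10 min compound exposure. Ketoconazole (57 uM) defined 100% inhibition.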
# [17] = Cell Viability - LYMP2-007 (AID 979);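 note: cells exposed to compound for 24 h before reading; nearly all actives have a fitted effect of over 60% in size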; note: potency is the fitted concentration of half-maximal effect
# Outline: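 Cells are seeded at 2500 per well and rested 5 hr. Compounds are then added over a concentration series for 24 hr at 37 C. CellTiter-Glo is added for 30 min at room temperature before luminescence reading.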
# [18] = qHTS assay for small molecule disruptors of the mitochondrial membrane potential - 1 hr assay (AID 651754; calls by dose curve; note: nearly all actives have a fitted effect of over 35% in size; note: potency is the fitted concentration of half-maximal effect)
# Outline: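 Loss of mitochondrial potential shifts the cationic dye from red mitochondrial aggregates to green cytoplasmic monomers. Cells (HepG2) are treated with compound for 1 hr before a 30 min dye incubation at 37C.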
# [19] = molecular target: Tumor necrosis factor (Homo sapiens) (UniProt P01375); assay: qHTS assay to identify small molecules that stimulate Tumor Necrosis Factor-alpha (TNF-alpha) secretion (AID 651757; active = well fitted curve in the direction sought with a large enough effect in the signal ratio; the % refers to the signal ratio)
# Outline: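 Human monocytic THP-1 cells are plated, treated with compound and held at 37 C for 17 hrs. Labeled anti-TNF-alpha antibody mixture is then added; after 3 hr at room temperature, TR-FRET signal reports secreted TNF-alpha.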
# Peroxisome proliferator-activated receptor gamma (Homo sapiens), sequence (P37231 whole entry, looked up): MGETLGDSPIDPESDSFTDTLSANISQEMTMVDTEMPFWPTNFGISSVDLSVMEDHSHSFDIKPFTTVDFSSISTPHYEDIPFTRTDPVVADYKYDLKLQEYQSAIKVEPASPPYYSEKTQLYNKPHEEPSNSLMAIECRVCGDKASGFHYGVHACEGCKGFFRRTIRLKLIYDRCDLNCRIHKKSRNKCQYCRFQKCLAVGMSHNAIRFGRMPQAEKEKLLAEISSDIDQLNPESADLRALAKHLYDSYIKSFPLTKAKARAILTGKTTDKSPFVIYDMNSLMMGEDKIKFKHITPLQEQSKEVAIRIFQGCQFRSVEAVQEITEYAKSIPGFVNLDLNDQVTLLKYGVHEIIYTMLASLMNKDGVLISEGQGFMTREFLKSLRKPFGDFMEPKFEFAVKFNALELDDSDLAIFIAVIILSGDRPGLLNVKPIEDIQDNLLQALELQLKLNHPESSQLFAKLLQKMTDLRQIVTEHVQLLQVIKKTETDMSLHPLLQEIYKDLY
# Vitamin D3 receptor (Homo sapiens), sequence (P11473 whole entry, looked up): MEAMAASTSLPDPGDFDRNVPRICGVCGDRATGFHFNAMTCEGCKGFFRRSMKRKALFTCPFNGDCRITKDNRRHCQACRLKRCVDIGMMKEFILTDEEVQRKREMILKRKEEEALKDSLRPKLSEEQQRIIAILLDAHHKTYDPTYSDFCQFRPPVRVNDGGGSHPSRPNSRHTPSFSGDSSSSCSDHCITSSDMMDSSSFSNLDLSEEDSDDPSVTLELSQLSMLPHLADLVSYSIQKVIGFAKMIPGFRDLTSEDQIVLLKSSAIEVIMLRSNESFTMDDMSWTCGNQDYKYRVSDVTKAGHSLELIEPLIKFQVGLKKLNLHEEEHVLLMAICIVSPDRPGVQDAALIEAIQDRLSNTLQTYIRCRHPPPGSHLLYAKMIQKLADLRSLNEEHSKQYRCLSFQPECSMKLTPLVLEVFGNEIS
# Nuclear receptor ROR-gamma (Homo sapiens), sequence (P51449 whole entry, looked up): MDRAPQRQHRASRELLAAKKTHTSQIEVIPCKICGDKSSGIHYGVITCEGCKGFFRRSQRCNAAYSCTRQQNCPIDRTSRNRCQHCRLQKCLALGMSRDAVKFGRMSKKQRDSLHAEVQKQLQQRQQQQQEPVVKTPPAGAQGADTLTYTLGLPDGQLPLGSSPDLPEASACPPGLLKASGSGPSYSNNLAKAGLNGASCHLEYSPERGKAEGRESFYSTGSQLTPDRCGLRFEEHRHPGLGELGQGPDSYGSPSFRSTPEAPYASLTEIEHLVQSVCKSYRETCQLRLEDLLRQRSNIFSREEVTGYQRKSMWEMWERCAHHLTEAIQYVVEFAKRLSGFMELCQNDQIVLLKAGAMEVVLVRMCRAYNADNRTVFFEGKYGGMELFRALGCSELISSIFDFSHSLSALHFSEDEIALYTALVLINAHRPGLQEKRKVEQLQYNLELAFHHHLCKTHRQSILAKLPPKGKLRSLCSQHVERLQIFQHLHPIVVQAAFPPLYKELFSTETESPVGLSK
# Cytochrome P450 3A4 (Homo sapiens), sequence (P08684 whole entry, looked up): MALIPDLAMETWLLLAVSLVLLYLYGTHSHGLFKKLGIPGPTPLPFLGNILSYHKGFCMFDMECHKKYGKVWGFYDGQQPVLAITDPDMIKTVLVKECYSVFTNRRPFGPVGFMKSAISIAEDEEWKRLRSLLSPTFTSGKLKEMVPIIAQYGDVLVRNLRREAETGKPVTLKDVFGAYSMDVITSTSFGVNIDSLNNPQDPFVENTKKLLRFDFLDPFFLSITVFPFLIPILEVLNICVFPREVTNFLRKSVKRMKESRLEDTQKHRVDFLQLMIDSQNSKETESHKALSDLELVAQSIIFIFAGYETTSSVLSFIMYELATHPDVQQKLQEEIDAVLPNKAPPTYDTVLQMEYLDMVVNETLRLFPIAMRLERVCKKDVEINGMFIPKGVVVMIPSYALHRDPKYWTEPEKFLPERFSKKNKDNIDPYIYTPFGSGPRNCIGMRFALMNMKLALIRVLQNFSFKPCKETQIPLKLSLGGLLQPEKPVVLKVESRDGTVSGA
# Glucocorticoid receptor (Homo sapiens), sequence (P04150 whole entry, looked up): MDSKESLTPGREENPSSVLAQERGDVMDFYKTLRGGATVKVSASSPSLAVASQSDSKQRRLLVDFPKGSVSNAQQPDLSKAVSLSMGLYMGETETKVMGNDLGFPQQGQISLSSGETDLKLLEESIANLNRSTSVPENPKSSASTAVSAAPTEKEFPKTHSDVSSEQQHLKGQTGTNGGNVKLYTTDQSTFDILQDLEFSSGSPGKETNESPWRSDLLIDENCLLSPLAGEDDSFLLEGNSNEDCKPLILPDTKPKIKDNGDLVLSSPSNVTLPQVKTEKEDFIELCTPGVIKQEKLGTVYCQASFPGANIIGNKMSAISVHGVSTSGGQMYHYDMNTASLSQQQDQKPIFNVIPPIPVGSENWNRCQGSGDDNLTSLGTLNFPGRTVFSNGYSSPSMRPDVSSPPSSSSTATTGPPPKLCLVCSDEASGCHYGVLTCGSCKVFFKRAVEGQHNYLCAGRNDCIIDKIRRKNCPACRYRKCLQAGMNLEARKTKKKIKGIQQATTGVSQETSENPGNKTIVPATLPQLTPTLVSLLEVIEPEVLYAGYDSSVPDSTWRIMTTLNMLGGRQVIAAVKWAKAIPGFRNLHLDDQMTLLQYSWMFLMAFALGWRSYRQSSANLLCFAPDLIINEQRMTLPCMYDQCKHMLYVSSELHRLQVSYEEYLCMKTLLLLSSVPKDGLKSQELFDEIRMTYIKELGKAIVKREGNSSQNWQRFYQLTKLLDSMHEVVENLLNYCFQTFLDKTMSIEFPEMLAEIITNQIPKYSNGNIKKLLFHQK
# Tumor necrosis factor (Homo sapiens), sequence (P01375 whole entry, looked up): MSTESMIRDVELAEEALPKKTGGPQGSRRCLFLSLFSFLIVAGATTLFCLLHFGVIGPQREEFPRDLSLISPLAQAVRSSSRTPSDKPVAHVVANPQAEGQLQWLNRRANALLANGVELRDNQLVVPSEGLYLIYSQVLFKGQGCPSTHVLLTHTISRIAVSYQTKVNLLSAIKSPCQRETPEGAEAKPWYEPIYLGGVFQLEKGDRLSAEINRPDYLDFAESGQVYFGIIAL
SMILES,"activity change, negative = cytotoxicity [1]",Potency [2],Potency [3],caspase-3 activation [4],Potency [5],Potency [6],Potency [7],outcome [8],activation [9],max response [10] [%],outcome [11],Potency [12],activation [13],activation [14],Potency [15],Potency [16],Potency [17],Potency [18],Potency [19],Potency [1]
Oc1cc(Cl)cc(Cl)c1Cl,-14.4% (inactive),inactive,inactive,-0.269% (inactive),inactive,inactive,inactive,inactive,,,,,,,,,,,,
CC(C)COC(=O)COc1cc(Cl)c(Cl)cc1Cl,-0.53% (inactive),inactive,inactive,,,,,inactive,-3.56% (inactive),16.7,inactive,42.2 µM (active),-1.51% (inactive),-1.07% (inactive),inactive,,,,,
CC1=C(/C=C/C(C)=C/C=C/C(C)=C/C=O)C(C)(C)CCC1,,,,,,inactive,inactive,,,,,29.8 µM (active),,-2.37% (inactive),,inactive,39.8 µM (active),inactive,inactive,
S=C(NC1CCCCC1)NC1CCCCC1,,inactive,,,,inactive,inactive,,9% (inactive),-15.4,inactive,66.8 µM (active),,-0.887% (inactive),inactive,inactive,inactive,,inactive,
CC(C)(C)C(=O)C1C(=O)c2ccccc2C1=O,,inactive,inactive,,,inactive,inactive,,-3.45% (inactive),,,,12% (inactive),1.49% (inactive),,,inactive,inactive,,12.6 µM (active)
Nc1cc(C(=O)O)c(O)c(S(=O)(=O)O)c1,-24.6% (inactive),,,,inactive,inactive,inactive,inactive,1.03% (inactive),,inactive,inactive,-4.77% (inactive),,,,inactive,inactive,,
O=Nc1ccc(Nc2ccccc2)cc1,,,,-5.38% (inactive),,,,,,,,,,-1.21% (inactive) and -2.86% (inactive),,,,inactive,,31.6 µM (active)
O=C1c2ccccc2C(=O)C1(O)O,,31.6 µM (active),,,,inactive,inactive,inactive,,,,66.8 µM (active),,-0.508% (inactive),,,,,inactive,
C=CC1CO1 (centres undefined),-8.56% (inactive),inactive,inactive,-0.428% (inactive),inactive,inactive,inactive,inactive,-10.4% (inactive),,inactive,inactive,-3.74% (inactive),0.488% (inactive),inactive,,inactive,inactive,inactive,
Nc1ccc2c(c1)C(=O)c1ccccc1C2=O,,,inactive,-8.84% (inactive),2.51 µM (active),,,,-3.44% (inactive) and 1.5% (inactive),-6.52,inactive,10.6 µM (active) and 48.6 µM (active),2.17% (inactive) and 5.16% (inactive),1.2% (inactive) and -1.21% (inactive),inactive,inactive,,1.33 µM (active),,
CCCCCCc1ccc(-c2ccc(C#N)cc2)cc1,-12.5% (inactive),inactive,inactive,0.233% (inactive),inactive,,,inactive,-6.81% (inactive),11,,,1.83% (inactive),,,,,inactive,inactive,
NC(=O)Nc1nc2ccccc2[nH]1,,inactive,inactive,,inactive,inactive,inactive,,,-10.2,inactive,inactive,-0.426% (inactive),-0.124% (inactive),inactive,,,inactive,inactive,
